sPLA2-III inh = human group III sPLA2 inhibitors, primary screen, biochemical, QFRET, BODIPY PC-A2 liposome substrate. Group 3 secretory phospholipase A2 (Homo sapiens), Q9NZ20. QFRET BODIPY PC-A2 liposome hydrolysis, fluorescence. inhibition, % at 12.2 µM. 370,000 tested, 0.56% active;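 active = inhibition above mean plus 3 SD of compounds lying within the high and low control bounds, cut at about 19% in these data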;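 also: 0% = median of test compound wells and 100% = no enzyme DMSO wells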
ADAM17 inh = ADAM17 inhibitors, primary screen, biochemical, QFRET | Disintegrin and metalloproteinase domain-containing protein 17 (Homo sapiens), P78536 | recombinant ADAM17, EDANS/DABCYL FRET peptide cleavage | inhibition, % at 6.95 µM | 370,000 tested, 0.83% active | AID 720648, 2013;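 active = inhibition above the mean of compounds lying between control limits plus 3 SD, set per campaign, cut at about 8.5% in these data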;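 also: 0% = DMSO-only wells as the low control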
FAS-TE inh = FAS thioesterase domain inhibitors, primary screen, biochemical, fluorescence intensity, uHTS | 360,000 tested, 0.67% active | inhibition, % at 15 µM | recombinant FAS-TE, OMFH fluorogenic substrate, fluorescence endpoint;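 active = compounds whose normalised, plate-corrected inhibition of enzyme fluorescence in the single-dose primary screen is 50% or more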;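 also: 0% = DMSO with enzyme and 100% = substrate without enzyme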
ADAM10 inh = human ADAM10 inhibitors, primary screen, biochemical, QFRET, HTS | inhibition, % at 7 µM | Disintegrin and metalloproteinase domain-containing protein 10 (Homo sapiens), O14672 | recombinant ADAM10, EDANS/DABCYL FRET peptide cleavage, 3 h | 370,000 tested, 0.62% active;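 active = inhibition above a per-campaign cutoff equal to the mean of compounds falling between control-based bounds plus 3 SD, cut at about 20% in these data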;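 also: 0% = DMSO wells while the 100% control is not disclosed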
Target sequence (O14672 214-748 limits assumed): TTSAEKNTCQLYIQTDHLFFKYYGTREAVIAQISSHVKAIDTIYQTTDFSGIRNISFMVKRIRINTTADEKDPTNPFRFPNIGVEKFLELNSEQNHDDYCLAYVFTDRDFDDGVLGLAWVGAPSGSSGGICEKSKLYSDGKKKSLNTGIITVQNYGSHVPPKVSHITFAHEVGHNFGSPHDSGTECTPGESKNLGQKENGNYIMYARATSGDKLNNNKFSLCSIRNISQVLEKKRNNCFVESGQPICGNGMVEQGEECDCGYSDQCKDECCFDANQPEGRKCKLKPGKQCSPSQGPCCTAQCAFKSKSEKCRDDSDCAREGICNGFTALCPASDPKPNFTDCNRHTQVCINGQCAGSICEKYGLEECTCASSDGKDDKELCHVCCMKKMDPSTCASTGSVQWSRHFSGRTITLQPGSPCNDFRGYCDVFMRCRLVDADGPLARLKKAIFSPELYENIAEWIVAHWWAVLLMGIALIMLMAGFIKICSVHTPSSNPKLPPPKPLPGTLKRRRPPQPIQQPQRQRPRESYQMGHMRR
NR3A LBD binder = binders of NR3A ligand-binding domain, primary screen, biophysical, differential scanning fluorimetry, uHTS. Tm shift relative to glycine control, % at 25 µM. 340,000 tested, 2.5% active. Glutamate receptor ionotropic, NMDA 3A (GRIN3A) ligand-binding domain. NR3A LBD differential scanning fluorimetry, Tm shift; 0% = protein alone, 100% = glycine-bound protein;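 active = melting temperature shift of at least 10% of the positive control shift, at one fixed dose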
An asterisk follows results filed as active; i = inactive; . = no result given. Rows were chosen to be rich in hits. Some 4.3% of all compounds tested hit in one or more screens of this group.

SMILES	sPLA2-III inh	ADAM17 inh	FAS-TE inh	ADAM10 inh	NR3A LBD binder
Cn1cccc1-c1cc(C(=O)N/N=C/c2cc(Br)ccc2O)[nH]n1	-16	0	29	4	27*
COC(=O)C(CC(C)C)NC(=O)c1ccc([N+](=O)[O-])cc1 (configuration not stated)	1	-4	0	-6	-1
CCOC(=O)c1ccc(NC(=S)Nc2ccc(Br)cc2N)cc1	8	-5	-5	-5	23*
C[C@H]1C2CC(OC(=O)NCCCc3ccccc3)C(C2)[C@H]2CCCCN21 (some centres not stated)	2	-4	.	-10	.
COc1ccc(C(=O)Nc2ccc(NC(=O)c3cccs3)cc2)cc1[N+](=O)[O-]	4	-2	-6	-4	24*
CCOC(=O)[C@]12CCCC=C1N(Cc1ccc(OC)cc1)C(=O)[C@@H]2CC(=O)NCc1cccc(C(F)(F)F)c1	-20	6	.	16	.
COC(=O)C1=C(C)N(Cc2ccc(C(F)(F)F)cc2)C(=NCc2cc(OC)c(OC)c(OC)c2)NC1c1cccc(Cl)c1 (configuration not stated)	3	-2	.	-4	.
COC(=O)C1CN(Cc2ccc(OC)cc2)CCS(=O)(=O)N1Cc1cn(Cc2ccc(OC)cc2)nn1 (configuration not stated)	4	2	.	-2	.
CC(=O)c1cccc(Nc2nc(-c3cccnc3)cs2)c1	-10	1	6	3	2
CN1C(=O)[C@@]2(O[C@H]3C=CC=CN3C3=C2C(=O)CCC3)c2cc([N+](=O)[O-])ccc21	0	1	.	7	.
NS(=O)(=O)c1ccc2nc(NC(=O)c3ccc4c(c3)OCCO4)sc2c1	4	-4	-5	-5	-2
CCCCCc1cc(=O)c2ccccc2o1	2	-2	2	6	53*
Cc1ccc(Nc2nc3ccccc3o2)cc1F	-5	2	14	8	12*
CS(=O)(=O)N1CCCCC1c1cc(C(=O)Nc2ccccc2)no1 (configuration not stated)	3	3	-7	4	.
Cc1nc2ccc(NC(=O)COc3ccccc3C)cc2s1	-2	3	-8	-3	32*
Cc1ccc(C(=O)Nc2nc3ccc(S(C)(=O)=O)cc3s2)s1	-2	-4	-6	-22	6
Cc1c(C(=O)Nc2nccs2)sc2nc(-c3cccs3)cc(C(F)(F)F)c12	-6	-44	7	-122	28*
CCCc1nc2c(=O)n(C)c(=O)[nH]c2n1CCC	2	-2	-10	-4	14*
CN(CC(=O)Nc1ccc(F)cc1)S(=O)(=O)c1ccc2c(c1)c(=O)n(C)c(=O)n2C	9	-4	-1	1	10*
CC(NC(=O)c1ccccc1Cl)C1CC2CCC1C2 (configuration not stated)	6	-3	-2	-1	1
COc1cc(NC(=O)c2cc3ccccc3cc2OC)ccc1NC(=O)c1cccs1	-6	2	21	-15	21*
COc1ccc(NC(=O)c2cc3ccccc3[nH]2)cc1	1	-2	-2	8	24*
COc1ccc(Br)c(C(=O)Nc2nc3ccccc3[nH]2)c1	4	3	0	5	1
COc1ccc(CNC(=O)O[C@H]2CC[C@@]34CCCN3C(=O)CCC[C@H]4C2)cc1OC	5	0	.	1	.
CCOC(=O)Cn1cc(CN2C(C(=O)OC)CN(Cc3ccc(Cl)cc3)CCS2(=O)=O)nn1 (configuration not stated)	6	2	.	4	.
SMILES	sPLA2-III inh	ADAM17 inh	FAS-TE inh	ADAM10 inh	NR3A LBD binder
CCN(CC)C(=O)CC[C@H]1CC[C@]2(CCCN(Cc3cccnc3)C2)O1	5	2	.	-1	.
CC(=O)/C(=N\Nc1ccccc1)Sc1nnc(-c2ccccc2)n1-c1ccccc1	9	-5	-2	-7	-7
O=C(CN1C(=O)c2cccc3cccc1c23)NCC1CCCO1 (configuration not stated)	0	-21	-3	-52	16*
N#CC1=C(SCC(=O)NC2CC2)NC(=O)C(C#N)C12CCCCC2 (configuration not stated)	-4	-4	-10	0	0
Cc1ccc(NC(=O)c2ccc3c(c2)OCCO3)cc1C	4	1	4	5	1
C=CCCN1[C@@H](Cc2ccccc2)COc2ccccc2S1(=O)=O	5	2	.	-4	.
O=C(/C(N=Nc1cccc([N+](=O)[O-])c1)=C(/O)c1ccc(Br)cc1)C(F)(F)F	.	.	64*	.	.
O=C(CCc1ccccc1)N[C@H]1[C@H](OC(=O)c2cnccn2)CCC[C@@]12C(=O)N(Cc1ccccc1)c1ccccc12	-10	1	.	8	.
Clc1ccc(Nc2ccc(Cl)nn2)cc1	-2	1	4	1	24*
CC(C)(C)NC(=O)NC(=O)Cn1ccsc1=N	14	-4	-13	-7	-2
COc1ccc(C(=O)Nc2ccc(Nc3ccccc3)cc2)cc1[N+](=O)[O-]	3	6	39	17	28*
O=C(N1CCCCC1)C12CC3CC(C1)CC(C(=O)N1CCCCC1)(C3)C2	-5	-3	-3	2	21*
Cc1ccc(-n2c(SCC(=O)Nc3ccccc3-c3ccccc3)nnc2-c2ccccn2)cc1	-4	3	.	-1	.
COC(=O)c1ccc(C)c(NC(=O)CCSc2ccc(Cl)cc2)c1	-7	-4	-1	5	31*
COc1ccc(C=NOCC(=O)OCC(=O)Nc2ccc(OC)cc2)cc1	7	-6	-3	-1	42*
C[C@]12Cc3ccccc3C1CC1=N[C@@H](c3ccc(C(F)(F)F)cc3)O[C@@]13C[C@@H]2C(=O)N3Cc1ccncc1 (some centres not stated)	-7	-7	.	-27	.
O=[N+]([O-])c1cccc(-n2cc3ccc([N+](=O)[O-])cc3n2)c1	4	-8	5	-2	14*
Cc1cccc(C(=O)Nc2ccccc2C(=O)OCC(=O)Nc2ccc(C#N)cc2)c1	-20	3	31	11	15*
Clc1ccc(/C=C/c2nc3ccccc3[nH]2)cc1	-9	-374	9	i	13*
CCCN1CNc2c(c(=O)[nH]c(=S)n2CCc2cccc(Cl)c2Cl)C1	17	-8	.	-14	.
Cc1ccc(C(=O)N2CCN(c3ccc(NC(=O)c4cc(C)cc(C)c4)cc3)CC2)cc1	-4	1	-5	-5	13*
O=C(NCC(c1ccccc1)c1ccccc1)[C@H](Cc1ccccc1)NC1(C(=O)NC2CCCCC2)CCOCC1	10	5	.	7	.
CCOC(=O)[C@@]12CCCC3=C1N(CCC3)C(=O)[C@H]2CC(=O)NCCCOC	7	-5	.	-7	.
Cc1[nH]n(-c2ccccc2)c(=O)c1C1(C(F)(F)F)C(=O)N(c2ccccc2)C2=C1C(=O)CC(C)(C)C2 (configuration not stated)	1	-4	-3	-5	13*

Source: PubChem BioAssay (several laboratories)
